# Results taken from ChEMBL document CHEMBL1961873, “Compounds: GSK PKIS; Assays: Nanosyn kinase panel” (2012).
# Columns and labels:
# [1] = biological target: Ribosomal protein S6 kinase alpha-6 (Homo sapiens) (UniProt Q9UK32); settings: at 1 µM;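 further: each value is a mean inhibition of RSK4 from a GSK PKIS panel screen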
# [2] = biological target: T1, Serine/threonine-protein kinase Sgk1 (Homo sapiens) (UniProt O00141); settings: at 0.1 µM
# T1 sequence (whole entry): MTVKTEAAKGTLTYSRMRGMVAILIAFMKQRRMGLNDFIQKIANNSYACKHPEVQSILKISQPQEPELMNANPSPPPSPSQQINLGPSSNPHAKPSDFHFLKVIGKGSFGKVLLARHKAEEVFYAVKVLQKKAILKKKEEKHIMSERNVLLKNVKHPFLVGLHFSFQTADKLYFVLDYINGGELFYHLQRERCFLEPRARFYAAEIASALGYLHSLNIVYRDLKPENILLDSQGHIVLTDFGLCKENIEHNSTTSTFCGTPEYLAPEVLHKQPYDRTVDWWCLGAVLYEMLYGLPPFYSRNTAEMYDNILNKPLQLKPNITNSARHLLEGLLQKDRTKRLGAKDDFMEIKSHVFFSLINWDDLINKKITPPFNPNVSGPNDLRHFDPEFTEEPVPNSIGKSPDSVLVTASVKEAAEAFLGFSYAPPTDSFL
# [3] = biological target: T1, Serine/threonine-protein kinase Sgk1 (Homo sapiens); settings: at 1 µM
# [4] = biological target: T2, Serine/threonine-protein kinase Sgk2 (Homo sapiens) (UniProt Q9HBY8); settings: at 0.1 µM
# T2 sequence (whole entry): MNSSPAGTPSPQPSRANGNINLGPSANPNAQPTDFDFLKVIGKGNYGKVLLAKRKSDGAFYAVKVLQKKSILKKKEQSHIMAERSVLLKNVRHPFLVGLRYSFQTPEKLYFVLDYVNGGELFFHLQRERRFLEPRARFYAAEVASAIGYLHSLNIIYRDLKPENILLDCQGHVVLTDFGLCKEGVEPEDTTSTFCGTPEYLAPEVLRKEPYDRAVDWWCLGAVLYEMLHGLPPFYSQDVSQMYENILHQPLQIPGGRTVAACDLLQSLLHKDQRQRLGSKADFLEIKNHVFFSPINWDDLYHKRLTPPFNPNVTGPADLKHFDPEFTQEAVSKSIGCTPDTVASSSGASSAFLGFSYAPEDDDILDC
# [5] = biological target: T2, Serine/threonine-protein kinase Sgk2 (Homo sapiens); settings: at 1 µM
# [6] = biological target: T3, Serine/threonine-protein kinase Sgk3 (Homo sapiens) (UniProt Q96BR1); settings: at 0.1 µM
# T3 sequence (whole entry): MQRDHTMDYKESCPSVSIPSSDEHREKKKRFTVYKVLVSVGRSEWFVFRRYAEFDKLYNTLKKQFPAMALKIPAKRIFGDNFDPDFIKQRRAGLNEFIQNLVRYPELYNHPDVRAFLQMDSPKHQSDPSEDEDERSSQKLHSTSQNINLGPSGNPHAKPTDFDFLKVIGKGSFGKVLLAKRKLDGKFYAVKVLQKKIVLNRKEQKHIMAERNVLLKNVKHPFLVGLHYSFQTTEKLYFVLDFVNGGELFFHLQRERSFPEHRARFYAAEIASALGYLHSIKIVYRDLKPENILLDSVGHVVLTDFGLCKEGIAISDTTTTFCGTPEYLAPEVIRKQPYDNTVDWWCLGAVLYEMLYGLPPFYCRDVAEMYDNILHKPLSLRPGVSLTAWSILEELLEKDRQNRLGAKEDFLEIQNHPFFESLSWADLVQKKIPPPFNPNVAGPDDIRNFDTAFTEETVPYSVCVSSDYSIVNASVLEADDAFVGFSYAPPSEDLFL
# [7] = biological target: T3, Serine/threonine-protein kinase Sgk3 (Homo sapiens); settings: at 1 µM
# [8] = biological target: 5'-AMP-activated protein kinase catalytic subunit alpha-1 (Homo sapiens) (UniProt Q13131); settings: at 0.1 µM
# Sequence of 5'-AMP-activated protein kinase catalytic subunit alpha-1 (Homo sapiens) (Q13131 whole entry, looked up): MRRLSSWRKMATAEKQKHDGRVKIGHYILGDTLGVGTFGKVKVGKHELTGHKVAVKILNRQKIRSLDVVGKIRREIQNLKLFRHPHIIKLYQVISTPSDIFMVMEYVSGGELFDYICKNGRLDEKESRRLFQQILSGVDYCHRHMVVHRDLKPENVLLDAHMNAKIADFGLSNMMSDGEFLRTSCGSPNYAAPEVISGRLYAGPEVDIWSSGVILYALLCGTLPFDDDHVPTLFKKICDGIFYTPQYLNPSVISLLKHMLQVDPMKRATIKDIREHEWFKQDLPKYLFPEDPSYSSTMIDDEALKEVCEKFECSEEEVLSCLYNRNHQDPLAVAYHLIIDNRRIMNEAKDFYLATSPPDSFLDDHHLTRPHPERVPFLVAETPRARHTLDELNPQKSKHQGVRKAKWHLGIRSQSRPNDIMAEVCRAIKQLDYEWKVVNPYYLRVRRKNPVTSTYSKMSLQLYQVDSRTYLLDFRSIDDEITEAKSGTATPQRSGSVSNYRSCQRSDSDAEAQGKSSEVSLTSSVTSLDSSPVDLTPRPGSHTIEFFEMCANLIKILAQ
# [9] = biological target: 5'-AMP-activated protein kinase catalytic subunit alpha-1 (Homo sapiens) (UniProt Q13131); settings: at 1 µM
# [10] = biological target: 5'-AMP-activated protein kinase catalytic subunit alpha-2 (Homo sapiens) (UniProt P54646); settings: at 0.1 µM
# Sequence of 5'-AMP-activated protein kinase catalytic subunit alpha-2 (Homo sapiens) (P54646 whole entry, looked up): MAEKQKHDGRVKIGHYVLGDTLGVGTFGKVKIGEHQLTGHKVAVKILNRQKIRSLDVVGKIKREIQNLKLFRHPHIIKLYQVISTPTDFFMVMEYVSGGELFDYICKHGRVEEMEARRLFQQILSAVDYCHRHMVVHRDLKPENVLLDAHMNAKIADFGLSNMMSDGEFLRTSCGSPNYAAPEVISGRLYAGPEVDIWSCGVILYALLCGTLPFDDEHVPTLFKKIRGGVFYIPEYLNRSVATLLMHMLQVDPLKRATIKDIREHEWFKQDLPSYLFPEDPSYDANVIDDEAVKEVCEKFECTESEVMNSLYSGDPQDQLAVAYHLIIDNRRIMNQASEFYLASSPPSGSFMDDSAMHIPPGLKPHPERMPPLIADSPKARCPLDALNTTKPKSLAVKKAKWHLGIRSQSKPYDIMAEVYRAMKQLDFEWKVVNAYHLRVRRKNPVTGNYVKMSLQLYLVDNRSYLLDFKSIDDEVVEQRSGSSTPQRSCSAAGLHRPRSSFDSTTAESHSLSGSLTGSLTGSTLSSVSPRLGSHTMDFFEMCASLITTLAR
# [11] = biological target: 5'-AMP-activated protein kinase catalytic subunit alpha-2 (Homo sapiens) (UniProt P54646); settings: at 1 µM
# [12] = biological target: T4, NUAK family SNF1-like kinase 1 (Homo sapiens) (UniProt O60285); settings: at 0.1 µM
# T4 sequence (whole entry): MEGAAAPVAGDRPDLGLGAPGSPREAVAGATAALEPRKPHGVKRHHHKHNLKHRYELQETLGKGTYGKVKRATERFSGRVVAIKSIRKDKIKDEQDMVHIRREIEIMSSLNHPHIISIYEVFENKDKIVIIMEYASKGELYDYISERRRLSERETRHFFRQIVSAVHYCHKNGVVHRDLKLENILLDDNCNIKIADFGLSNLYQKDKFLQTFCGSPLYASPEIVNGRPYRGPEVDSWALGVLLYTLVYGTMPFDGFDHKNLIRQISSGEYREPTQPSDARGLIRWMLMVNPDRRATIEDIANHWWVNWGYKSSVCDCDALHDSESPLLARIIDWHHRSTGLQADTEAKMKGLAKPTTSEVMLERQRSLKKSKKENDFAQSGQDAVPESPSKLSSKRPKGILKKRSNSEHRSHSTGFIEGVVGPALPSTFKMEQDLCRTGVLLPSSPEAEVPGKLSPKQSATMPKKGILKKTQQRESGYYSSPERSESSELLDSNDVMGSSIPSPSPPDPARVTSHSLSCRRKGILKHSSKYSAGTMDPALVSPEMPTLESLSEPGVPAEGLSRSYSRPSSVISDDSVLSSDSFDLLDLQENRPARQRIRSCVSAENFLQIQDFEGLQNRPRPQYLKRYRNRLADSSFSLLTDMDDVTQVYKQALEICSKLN
# [13] = biological target: T4, NUAK family SNF1-like kinase 1 (Homo sapiens); settings: at 1 µM
# [14] = biological target: T5, Serine/threonine-protein kinase BRSK1 (Homo sapiens) (UniProt Q8TDC3); settings: at 0.1 µM
# T5 sequence (whole entry): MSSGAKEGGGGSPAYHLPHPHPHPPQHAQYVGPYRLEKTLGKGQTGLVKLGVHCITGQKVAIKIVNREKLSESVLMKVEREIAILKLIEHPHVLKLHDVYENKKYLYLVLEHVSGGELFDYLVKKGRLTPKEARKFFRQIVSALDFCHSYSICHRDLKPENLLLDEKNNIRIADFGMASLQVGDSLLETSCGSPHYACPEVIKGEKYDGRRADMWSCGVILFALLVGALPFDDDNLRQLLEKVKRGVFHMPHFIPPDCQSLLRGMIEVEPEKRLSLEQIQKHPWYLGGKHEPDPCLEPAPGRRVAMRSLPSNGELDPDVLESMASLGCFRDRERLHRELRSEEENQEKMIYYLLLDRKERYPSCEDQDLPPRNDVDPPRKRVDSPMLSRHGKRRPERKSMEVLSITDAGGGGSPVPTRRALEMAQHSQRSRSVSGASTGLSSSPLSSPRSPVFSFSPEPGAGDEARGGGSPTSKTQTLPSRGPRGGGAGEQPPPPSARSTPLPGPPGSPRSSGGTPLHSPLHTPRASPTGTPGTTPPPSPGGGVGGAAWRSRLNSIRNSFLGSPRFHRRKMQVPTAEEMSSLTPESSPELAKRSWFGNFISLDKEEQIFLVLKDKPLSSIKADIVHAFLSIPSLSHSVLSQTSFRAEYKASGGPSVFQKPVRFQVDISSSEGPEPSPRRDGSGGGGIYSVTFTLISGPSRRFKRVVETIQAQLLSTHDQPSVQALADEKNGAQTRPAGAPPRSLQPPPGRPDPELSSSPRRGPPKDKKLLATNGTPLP
# [15] = biological target: T5, Serine/threonine-protein kinase BRSK1 (Homo sapiens); settings: at 1 µM
# [16] = biological target: T6, Serine/threonine-protein kinase BRSK2 (Homo sapiens) (UniProt Q8IWQ3); settings: at 0.1 µM
# T6 sequence (whole entry): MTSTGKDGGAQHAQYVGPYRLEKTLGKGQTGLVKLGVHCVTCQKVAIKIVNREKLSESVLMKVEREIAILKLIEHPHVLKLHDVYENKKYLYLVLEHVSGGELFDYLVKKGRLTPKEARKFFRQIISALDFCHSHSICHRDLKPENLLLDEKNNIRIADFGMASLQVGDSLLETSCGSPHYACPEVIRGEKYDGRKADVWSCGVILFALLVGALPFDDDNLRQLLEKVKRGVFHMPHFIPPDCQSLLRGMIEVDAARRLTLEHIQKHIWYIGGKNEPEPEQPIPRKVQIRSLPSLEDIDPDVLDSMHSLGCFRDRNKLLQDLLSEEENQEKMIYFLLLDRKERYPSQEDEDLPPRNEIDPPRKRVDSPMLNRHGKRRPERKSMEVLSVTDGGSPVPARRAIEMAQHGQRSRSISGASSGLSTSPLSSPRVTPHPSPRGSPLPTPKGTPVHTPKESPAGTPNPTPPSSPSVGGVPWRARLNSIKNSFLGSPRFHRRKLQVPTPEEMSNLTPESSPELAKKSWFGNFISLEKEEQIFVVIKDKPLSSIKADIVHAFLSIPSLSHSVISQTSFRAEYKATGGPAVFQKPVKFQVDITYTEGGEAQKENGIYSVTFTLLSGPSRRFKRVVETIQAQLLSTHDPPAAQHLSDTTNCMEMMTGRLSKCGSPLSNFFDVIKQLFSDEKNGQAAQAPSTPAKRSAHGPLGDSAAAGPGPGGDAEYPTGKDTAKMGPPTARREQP
# [17] = biological target: T6, Serine/threonine-protein kinase BRSK2 (Homo sapiens); settings: at 1 µM
# [18] = biological target: Calcium/calmodulin-dependent protein kinase type 1D (Homo sapiens) (UniProt Q8IU85); settings: at 0.1 µM
# Sequence of Calcium/calmodulin-dependent protein kinase type 1D (Homo sapiens) (Q8IU85 whole entry, looked up): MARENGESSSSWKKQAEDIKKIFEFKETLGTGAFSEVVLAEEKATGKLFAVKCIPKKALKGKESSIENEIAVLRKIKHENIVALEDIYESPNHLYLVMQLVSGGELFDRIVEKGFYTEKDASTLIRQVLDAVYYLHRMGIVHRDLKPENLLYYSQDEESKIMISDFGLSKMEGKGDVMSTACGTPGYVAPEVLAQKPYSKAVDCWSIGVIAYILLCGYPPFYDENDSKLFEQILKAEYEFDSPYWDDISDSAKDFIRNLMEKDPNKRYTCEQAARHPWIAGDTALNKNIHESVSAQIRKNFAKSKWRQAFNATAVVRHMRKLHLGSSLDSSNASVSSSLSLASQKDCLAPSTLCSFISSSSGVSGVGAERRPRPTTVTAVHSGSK
# [19] = biological target: Calcium/calmodulin-dependent protein kinase type 1D (Homo sapiens) (UniProt Q8IU85); settings: at 1 µM
# [20] = biological target: Calcium/calmodulin-dependent protein kinase type II subunit alpha (Homo sapiens) (UniProt Q9UQM7); settings: at 0.1 µM;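 further: reported values are averages (mean inhibition of CAMK2A)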
# Sequence of Calcium/calmodulin-dependent protein kinase type II subunit alpha (Homo sapiens) (Q9UQM7 whole entry): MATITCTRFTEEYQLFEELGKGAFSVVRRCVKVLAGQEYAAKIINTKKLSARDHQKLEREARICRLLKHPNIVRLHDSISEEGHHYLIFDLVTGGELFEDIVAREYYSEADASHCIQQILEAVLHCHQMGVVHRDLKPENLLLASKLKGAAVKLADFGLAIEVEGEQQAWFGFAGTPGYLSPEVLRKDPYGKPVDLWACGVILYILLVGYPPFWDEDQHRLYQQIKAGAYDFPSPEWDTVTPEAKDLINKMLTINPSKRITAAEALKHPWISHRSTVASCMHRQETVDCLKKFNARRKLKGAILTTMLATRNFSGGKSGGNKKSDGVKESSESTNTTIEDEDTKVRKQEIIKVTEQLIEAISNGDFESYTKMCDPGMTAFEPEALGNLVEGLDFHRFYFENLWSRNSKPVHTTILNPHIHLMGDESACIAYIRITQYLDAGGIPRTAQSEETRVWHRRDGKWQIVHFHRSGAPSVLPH
# Sequence of Ribosomal protein S6 kinase alpha-6 (Homo sapiens) (Q9UK32 whole entry): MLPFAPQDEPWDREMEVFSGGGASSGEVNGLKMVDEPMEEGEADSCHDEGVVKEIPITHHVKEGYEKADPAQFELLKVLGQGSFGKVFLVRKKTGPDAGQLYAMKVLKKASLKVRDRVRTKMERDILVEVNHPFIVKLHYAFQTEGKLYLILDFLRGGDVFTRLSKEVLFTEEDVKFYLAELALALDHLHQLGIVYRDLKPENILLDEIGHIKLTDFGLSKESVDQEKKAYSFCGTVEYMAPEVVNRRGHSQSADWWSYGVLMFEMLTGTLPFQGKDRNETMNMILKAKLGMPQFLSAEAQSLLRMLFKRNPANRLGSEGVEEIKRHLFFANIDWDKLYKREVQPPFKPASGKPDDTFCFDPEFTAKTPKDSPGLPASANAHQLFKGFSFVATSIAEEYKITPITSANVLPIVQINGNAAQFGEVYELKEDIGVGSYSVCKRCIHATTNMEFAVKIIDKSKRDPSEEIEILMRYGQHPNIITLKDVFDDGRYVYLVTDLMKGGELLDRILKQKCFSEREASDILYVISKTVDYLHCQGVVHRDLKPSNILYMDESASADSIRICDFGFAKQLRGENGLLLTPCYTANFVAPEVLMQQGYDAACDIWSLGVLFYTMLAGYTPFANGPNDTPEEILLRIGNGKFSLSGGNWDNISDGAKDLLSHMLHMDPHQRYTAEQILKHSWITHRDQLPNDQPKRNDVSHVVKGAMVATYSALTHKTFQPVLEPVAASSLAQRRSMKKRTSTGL
SMILES,inhibition [1],inhibition [2],inhibition [3],inhibition [4],inhibition [5],inhibition [6],inhibition [7],inhibition [8],inhibition [9],inhibition [10],inhibition [11],inhibition [12],inhibition [13],inhibition [14],inhibition [15],inhibition [16],inhibition [17],inhibition [18],inhibition [19],inhibition [20]
CCn1c(-c2nonc2N)nc2cnc(Oc3cccc(NC(=O)c4ccc(N(C)C)cc4)c3)cc21,15.2%,9.87%,49.7%,16.3%,61.9%,43.8%,83.5%,1.59%,2.17%,2.3%,10.1%,3.21%,18.7%,1.7%,3.54%,2.26%,2.76%,0.25%,2.17%,0.79%
N#Cc1c(NC(=O)c2ccc(F)cc2)sc2c1CCCC2,0.81%,0.29%,2.65%,-3.36%,0.76%,-0.34%,1.54%,1.88%,1.54%,0.31%,2.24%,-1.13%,2.02%,1.51%,1.17%,0.78%,2.38%,0.76%,0.45%,0.66%
CC1=C(C(=O)Nc2cc(Cl)c3[nH]ncc3c2)C(c2ccc(C(F)(F)F)cc2)CC(=O)N1 (stereo not given),36.4%,4.9%,17.9%,4.31%,12.5%,8.68%,34.4%,18.4%,62.2%,5.35%,16.3%,1.17%,5.4%,0.02%,3.03%,1.64%,8.61%,-0.28%,1.73%,1.03%
CCn1cc(-c2ccnc3[nH]ccc23)c(-c2cccc(NC(=O)Nc3ccc(OCc4ccccc4)cc3)c2)n1,-1.2%,0.59%,-1.2%,-1.32%,-1.47%,-0.3%,-0.15%,1.13%,1.82%,0.63%,2.24%,-0.37%,1.67%,-0.66%,3.32%,1.2%,0.5%,1.03%,4.92%,1.2%
CS(=O)(=O)CCNCc1ccc(-c2ccc3ncnc(Nc4ccc(OCc5ccccc5)c(C(F)(F)F)c4)c3c2)o1,0.75%,3.38%,3.03%,1.55%,1.26%,2.51%,4.06%,3.06%,2.92%,-6.64%,3.87%,-0.55%,-0.02%,0.14%,4.02%,3.18%,4.31%,0.11%,4.44%,2.86%
O=C(O[C@H]1CN[C@H](C#Cc2cc3ncnc(Nc4ccc(Cc5ccccc5)cc4)c3s2)C1)N1CCOCC1,1.25%,1.05%,1.98%,0.65%,7.04%,2.7%,5.58%,2.64%,1.94%,-0.29%,1.84%,-3.65%,-2.64%,0.3%,2.86%,1.6%,2.92%,-0.64%,-0.69%,0.64%
Nc1ncc(-c2cccc(S(N)(=O)=O)c2)c2scc(-c3ccc(F)c(Cl)c3)c12,3.24%,2.77%,2.35%,-0.69%,4.55%,3.54%,0.56%,3.66%,4.69%,0.92%,4.34%,0.82%,2.44%,1.61%,5.62%,3.28%,6.56%,1.24%,0.88%,3.36%
[O-][S+]1CCN(Cc2ccc(-c3ccc4ncnc(Nc5ccc(OCc6cccc(F)c6)c(Cl)c5)c4c3)o2)CC1,1.89%,3.42%,4%,-0.64%,2.65%,4.53%,3.72%,3.59%,5.6%,5.66%,5.75%,0.9%,3.1%,1.17%,3.09%,3.06%,4.57%,0.83%,1.18%,3.06%
CCN1CCC(CC(=O)Nc2n[nH]c3nnc(-c4cccc(F)c4F)cc23)CC1,1.38%,0.53%,0.29%,-3.94%,1.93%,0.82%,4.18%,2.47%,3.36%,2.36%,5.17%,-1.66%,1.56%,-0.52%,3.84%,2.07%,-0.1%,1.6%,-1.42%,3.17%
N#Cc1c(NC(=O)CN2CCOCC2)sc2c1CCCC2,1.35%,0.28%,5.76%,2.3%,4.38%,3.14%,4.05%,3.31%,4.25%,1.66%,2.26%,2.61%,4.86%,0.57%,1.52%,2.72%,3.03%,-0.19%,0.36%,3.08%
c1ccc(COc2ccc(Nc3ncnc4ccc(-c5ccco5)cc34)cc2)cc1,-0.53%,1.43%,0.51%,-1.79%,2.2%,-0.56%,0.58%,0.67%,2.29%,-2.52%,3.28%,-0.16%,-1.67%,-0.97%,1.48%,0.91%,1.54%,0.28%,11.7%,2.01%
CC(C)(CO)CNC(=O)c1ccc2c(c1)/C(=N/Nc1ccc(S(N)(=O)=O)cc1)C(=O)N2,9.45%,0.94%,8.72%,0.65%,3.3%,-2.66%,3.04%,26%,72.3%,6.91%,33.7%,19.7%,58.6%,6.46%,37.7%,11.6%,52.2%,0.39%,1.92%,-0.2%
